According to PubChem BioAssay (NCATS):
Several values for one entry are separate records, joined by “and”; a condition that tells them apart may be missing. Equal entries are not always repeated. Results filed as inconclusive are left out. A call without a number means that no potency is given here. Activity calls are given as the source filed them. Calls come from the whole dose curve; as a rule, active = well fitted inhibition curve with a large enough effect; inconclusive = small, poorly fitted or top-dose-only effect; inactive = no such curve, though single readings can be large or run the other way.

Experiment: qHTS for Inhibitors of the Aldehyde Dehydrogenase Family (ALDH1A2, ALDH1A3, ALDH2, ALDH3A1) (AID 2061307); note: nearly all actives have a fitted effect of over 50% in size; for potency: test system not described further here
Conditions: ALDH inhibition qHTS; series mostly up to 50.3 µM
Potency is the fitted concentration of half-maximal effect.

| SMILES | Potency |
| --- | --- |
| O=C(c1ccc(F)cc1)c1no[n+]([O-])c1C(=O)c1ccc(F)cc1 | 12.7 µM (active) |
| Cc1ccc(OCCCn2c(CCN)nc3ccccc32)cc1 | inactive |
| CCOC(=O)OC(C)OC(=O)c1csc(-n2[nH]c(-c3ccc(F)c(F)c3)cc2=O)n1 (stereo unspecified) | inactive |
| COc1ccc(-n2ccc(C(=O)NC(C)(C)C)n2)cc1 | inactive |
| CCN(CC)C(=O)c1ccc(Nc2ncnc3sc(C)c(C)c23)cc1 | 6.31 µM (active) |
| Cc1cc(=O)n2[nH]c(NC(=O)c3ccccc3C)nc2n1 | inactive |
| NC(=O)Cc1ccc(Nc2ncnc3c2cnn3-c2ccccc2)cc1 | inactive |
| Cc1cccc(NC(=O)CSCC(=O)Nc2ccc(F)cc2)c1 | inactive |
| NS(=O)(=O)c1ccc(Cc2cn(-c3nc(C(=O)O)cs3)c3ccccc23)cc1 | inactive |
| COc1ccc(-n2cc(-c3ccc4c(c3)OCO4)n(CC(=O)Nc3cccc(C)c3)c2=O)cc1 | inactive |
| COc1ccc(-c2nn(-c3ccccc3)cc2C(=O)Nc2ccccc2OC)cc1 | inactive |
| COc1cccc(-c2cnc(N3CCC(C(N)=O)CC3)s2)c1 | inactive |
| Cc1ccc(NC(=O)Nc2cc3c(cc2N2CCCCC2)n(C)c(=O)n3C)cc1Cl | 3.55 µM (active) and 798 nM (active) |
| [2H]C([2H])([2H])N1CCC(N(CCc2ccccc2)Cc2ccccc2)CC1 | inactive |
| Cc1ccc(N(C)S(=O)(=O)c2ccc(-c3cnc(C4CC4)o3)cc2)cc1 | inactive |
| COc1ccc(-n2ncc3c2CCCC3NC(=O)c2cccc(C(F)(F)F)c2)cc1 (stereo unspecified) | 11.3 µM (active) |
